Source: PubChem BioAssay
Shown are actives, neighbours in structure and some others; about 6.7% of the full set was active somewhere.
KB-3-1 cytotox: KB-3-1 parental cell cytotoxicity. KB-3-1 viability, CellTiter-Glo ATP luminescence, 72 h. Potency, µM (highest dose often 46.1 µM), hits mostly cytotoxic. 400,000 tested, 1.4% active; further: nearly all actives have a fitted effect of over 60% in size
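Cytotoxicity in the drug-sensitive parental line KB-3-1 was scored as loss of CellTiter-Glo luminescence following 72 h incubation with compound. Values come from curve fitting of normalized concentration-response data.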
SW480 rereplic: inducers of DNA re-replication in SW480 colon cancer cells; 340,000 tested, 1.8% active; SW480 DNA re-replication, Hoechst DNA content imaging, 48 h; AID 624297; Potency, µM (doses to about 46.1 µM), usual class: activators; further: nearly all actives have a fitted effect of over 55% in size
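DNA re-replication was detected as more nuclei of elevated Hoechst intensity after 48 hr exposure to compound (23 nL pinned per well of 250 cells).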
KB-V1 MDR tox: KB-V1 MDR subline cytotoxicity; KB-V1 MDR cells viability, CellTiter-Glo, 72 h; Potency, µM (top dose mostly 46.1 µM), actives largely listed as cytotoxic; 400,000 tested, 3.4% active; further: nearly all actives have a fitted effect of over 60% in size
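Following 72 h at 37 degrees C with compound, KB-V1 cell viability was read by CellTiter-Glo luminescence, medium being phenol-red-free DMEM plus 10% FBS; concentration-response parameters came from normalized, curve-fitted qHTS data.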
PINK1 expr mod: changes PINK1 expression; PINK1 immunofluorescence, high-content cytometry, 24 h; AID 624263; Potency, µM (top dose mostly 76.6 µM), hits mostly activators; 410,000 tested, 0.2% active; active means well fitted activation curve with a large enough effect; inconclusive means small, poorly fitted or top-dose-only effect; cell line not stated here; further: nearly all actives have a fitted effect of over 65% in size
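Measures PINK1 amount and localization on or inside mitochondria by immunofluorescence. Stable cells get compounds at 5 concentrations for 24 hours before fixation and staining; CCCP controls included.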
MCF10A rereplic: inducers of DNA re-replication in MCF 10A breast cells; MCF 10A DNA re-replication, Hoechst nuclear intensity, 48 h; Potency, µM (top dose mostly 46.1 µM), actives largely listed as activators; 350,000 tested, 2.9% active; further: nearly all actives have a fitted effect of over 50% in size
Hits are given with their value; 0 = inactive; ? = inconclusive; - = no result shown; [ ] = dose if it differs, or a comment. Unless noted, the call rests on the fitted dose curve; in most records, active means well fitted curve in the direction sought with a large enough effect; inconclusive means small, poorly fitted or top-dose-only effect, or another doubt; inactive means no such curve, though single readings can be large; an effect the other way counts as inactive or inconclusive.

SMILES | KB-3-1 cytotox | SW480 rereplic | KB-V1 MDR tox | PINK1 expr mod | MCF10A rereplic
COc1cc(=O)n2c(c1C(=O)NCc1nonc1C)CCN(Cc1c[nH]c3ccccc13)CC2 | - | - | - | 0 | -
Cc1nnc(Sc2nc3ccccc3o2)c2ccccc12 | ? | ? | 0 | 0 | 12.6µM
O=C1CCC[C@@H]2C[C@@]3(C[C@@H]4CCN1[C@H]24)Nc1ccccc1NC3=NC1CCCCC1 | 0 | - | 0 | - | -
CCn1cc(S(=O)(=O)c2ccc(Cl)cc2)c(=O)c2cc(OC)ccc21 | 0 | 0 | 15µM | 0 | 0
COc1cc(C)nc(OCCNC(=O)COc2ccc(Cl)cc2C)n1 | 0 | 0[9.22 µM] | 0 | 0 | 0
CCC(C)NC(=O)c1cc2c(Cl)nc3ccc(C)cc3c2s1 (configuration not stated) | 0 | - | 0 | 0 | -
O=C(c1ccco1)N1CCN(c2ncnc3c2nnn3Cc2ccccc2Cl)CC1 | 0 | 0 | 5.8µM | 0 | 0
Cn1nc([N+](=O)[O-])nc1S(C)(=O)=O | ? | 9.2µM | ? | 0 | 5.8µM
Cc1cccn2c(=O)c3cc(C(=O)NC(C)C)c(=N)n(Cc4ccncc4)c3nc12 | 0 | 21µM | 0 | 0 | 16µM
CC(C)CC(N)c1csc(NC(=O)Nc2ccccc2C(C)(C)C)n1 (configuration not stated) | ? | - | 23µM | 0 | -
O=C(N/N=C/c1cccc2ccccc12)c1cccs1 | 0 | 0 | 0 | 0 | 0
O=C(O)c1cn(-c2ccccc2)nc1-c1ccc(F)cc1 | 0 | 0 | 0 | 0 | 13µM
O=C(O)COc1ccc(/C=C/C(=O)c2ccc3ccccc3c2)cc1 | ? | 0 | 0 | 0 | 18.4µM
CO/N=C/c1ccc(Oc2ccc([N+](=O)[O-])cc2[N+](=O)[O-])c(OC)c1 | 0 | ? | ? | 0 | ?
CCOC(=O)c1cc2c(ccn2C)n1CC(=O)N(C)C | 0 | 0 | ? | 0 | 0.651µM
CCOC(=O)C1=CCN(S(=O)(=O)c2ccccc2Br)C1c1ccccc1 (configuration not stated) | 0 | - | ? | 0 | -
COc1nc(N)c(C#N)c(-c2ccc(N(C)CCC#N)cc2)c1C#N | 0 | 0 | ? | 0 | 18.4µM
COc1ccc(CN2CCC(=O)N(CCO)CC2)cc1OC | 0 | 0 | 0 | 0 | 0
Cc1[nH]n(-c2ccccc2)c(=O)c1/C=N/NC(=O)c1cccc([N+](=O)[O-])c1 | ? | 3.66µM | ? | 0 | ?
O=[N+]([O-])c1ccc(NN=Cc2cccc([N+](=O)[O-])c2)cc1 | 0 | 0 | 0 | 0 | 23µM
Cn1c(C(=O)N2CCCC(C(=O)NCCc3ccccc3)C2)cc2sccc21 (configuration not stated) | ? | 0 | ? | 0 | 0
Cc1cccc(C)c1NC(=O)CSc1nc(C)c(CC(=O)c2ccc(Br)cc2)c(C)c1C#N | ? | 0 | ? | 0 | 16.4µM
CCCCCOc1ccc(CSc2n[nH]c(C)n2)cc1 | 0 | 0 | 0 | 0 | 0
Cc1noc2ncnc(Sc3ccc(Cl)cc3)c12 | ? | ? | 0 | 0 | 11.6µM
CC(OC(=O)c1cc(-c2cccnc2)nc2ccccc12)C(=O)Nc1ccc2ccccc2c1 (configuration not stated) | 0 | 0 | 0 | 0 | 16.4µM
SMILES | KB-3-1 cytotox | SW480 rereplic | KB-V1 MDR tox | PINK1 expr mod | MCF10A rereplic
COc1ccc(CCNC(=O)C(C(=O)c2ccccc2)n2cc(Cl)ccc2=O)cc1OC (configuration not stated) | 0 | 0 | 16µM | 0 | 0
O=C1CSC2(C(=O)N(Cc3ccccc3)c3ccccc32)N1c1ccc(Cl)cc1 (configuration not stated) | ? | - | 0 | 0 | -
c1ccc(-n2nnnc2Sc2ncnc3sc4c(c23)CCCC4)cc1 | 0 | ? | 0 | 0 | 21µM
CN(C)S(=O)(=O)c1cccc(NC(=S)N/N=C/C(c2ccccc2)c2ccccc2)c1 | 0 | 0 | 21µM | 0 | 0
COc1cc(CNc2ccc(N3CCN(C(C)=O)CC3)cc2)ccc1OCc1ccccc1 | ? | 0 | 7.3µM | 0 | 0
Cc1cccc(C)c1N1CCN(C(c2ccnc3ccccc23)c2nnnn2-c2ccc3c(c2)OCCO3)CC1 (configuration not stated) | 21µM | - | 18µM | 0 | -
CC1(C(=O)NS(=O)(=O)C2CC2)CCCN(C(=O)c2ccc(F)c(Cl)c2)C1 (configuration not stated) | 0 | - | 0 | 0 | -
O=c1[nH]c(=S)ccn1C1OC(CO)C(O)C1O (configuration not stated) | 9.2µM | 0 | ? | 0 | ?
COC(=O)[C@]12CCCCC=C1N(Cc1ccc(Cl)cc1Cl)C(=O)[C@H](CC(=O)NCc1cccc(C(F)(F)F)c1)C2 | 0 | - | 0 | 0 | -
O=c1cc(-c2ccccc2)[nH]c2ccccc12 | 0.65µM | ? | ? | 0 | 1.3µM
O=C(Nc1ccc(F)c(F)c1)c1cnc(-c2ccccc2)nc1-c1ccccc1 | 0 | 0 | 0 | 0 | 13µM
COc1ccc(CCNC(=O)COC(=O)Cn2cnc3ccccc32)cc1OC | 0 | 0 | 0 | 0 | 0
O=C(NCC1CCCO1)C(c1ccco1)N(Cc1ccc(F)cc1)C(=O)CN1C(=O)c2ccccc2S1(=O)=O (configuration not stated) | 0 | 0 | 0 | 0 | 0
COc1cc(OC)cc(-c2c(-c3cccs3)c3cc(-c4ccc(OC)c(F)c4)ccc3n2C)c1 | 0 | ? | 0 | 0 | 0
CCOC(=O)c1ccc(NC(=O)c2cccc(S(=O)(=O)N3CCOCC3)c2)cc1 | 0 | 0 | 23µM | 0 | 0
CCN1CCN(CCC(=O)Nc2ccc(Br)c(C)c2)CC1 | 0 | ? | 0 | 0 | ?
N=c1c2c(ncn1CCCO)Oc1c(ccc3ccccc13)C2c1ccccc1 (configuration not stated) | ? | ? | 16µM | 0 | ?
CCn1c(Cc2ccc(OC)cc2)nnc1SCC(=O)Nc1cccc(C(=O)OC)c1 | 0 | 0 | 5.17µM | 0 | 0
COC(=O)c1c(OCc2cccnc2)cc(=O)n2c1CCN(C(=O)c1ccc(OC)c(F)c1)CC2 | - | - | - | 0 | -
O=C(N/N=C/c1cc(Cl)cc([N+](=O)[O-])c1O)c1ccc2c(c1)OCO2 | ? | 18.4µM | 0 | 0 | ?
Cc1ccc(NC(=O)C2CCN(S(=O)(=O)c3ccc(N4CCCC4=O)cc3)CC2)cc1Cl | ? | 0 | 0 | 0 | 0
OCCCNCc1cc2cc3c(cc2nc1N1CCN(c2cccc(Cl)c2)CC1)OCO3 | - | - | - | 0 | -
Cc1cc(C)c(OCC(=O)Nc2ccc(NC(=O)c3ccco3)cc2)c([N+](=O)[O-])c1 | 0 | 0 | 0 | 0 | 0
CCCCCOC(=O)Cn1c(=O)c2c(nc(N3CCOCC3)n2C)n(C)c1=O | 0 | 0 | 16µM | 0 | 0
COc1cc(Cn2c3ccc(NC(=O)CCc4cccnc4)cc3c(=O)n2C)ccc1F | 0 | - | 0 | 0 | -
COc1ccc(CCNc2ncnc3nc[nH]c23)cc1 | 0 | - | 0 | 0 | -
COC1=CC(=O)c2c(ccc3ncnc(N)c23)C1=O | 2.06µM | ? | 1.84µM | 0 | 0
